Data as given in article PMC11995724, “Antibiotic target discovery by integrated phenotypic and activity-based profiling of electrophilic fragments” (Cell chemical biology, 2025).
Screen size: about 3,200 compounds; about 110 (3.4%) showed an effect of 50% or more. The full list was thinned out, with strong results kept by preference.

System: T1, V. cholerae SAD30
T1 construct: SAD30
Parameters: species or system S. aureus MSSA476 (TSB) or V. cholerae SAD30 (LB); 384-well bacterial growth screen at 25 uM, OD600 relative to DMSO control
Settings: relative growth, OD600, LB; 25 µM; inhibitor

| SMILES | % of control remaining [%] |
| --- | --- |
| CC1(C)C(=O)Nc2ccc(C(=O)CCl)cc21 [10-N21, 5-(2-chloroacetyl)-3,3-dimethyl-2,3-dihydro-1H-indol-2-one] | 35.0672 |
| C=CC(=O)NCCn1cc(Cl)c(C(F)(F)F)n1 [2-F03, N-{2-[4-chloro-3-(trifluoromethyl)-1H-pyrazol-1-yl]ethyl}prop-2-enamide] | 108.106 |
| C=CC(=O)NC1(c2nc(C3CC3)cc(=O)[nH]2)CCCCC1 [3-H13, N-[1-(4-cyclopropyl-6-oxo-1,6-dihydropyrimidin-2-yl)cyclohexyl]prop-2-enamide] | 88.7374 |
| C=CC(=O)NCC(=O)c1scc(C)c1Cl [1-D16, N-[2-(3-chloro-4-methylthiophen-2-yl)-2-oxoethyl]prop-2-enamide] | 44.1609 |
| NS(=O)(=O)c1cccc2cc(NC(=O)CCl)ccc12 [5-K16, 2-chloro-N-(5-sulfamoylnaphthalen-2-yl)acetamide] | 109.11 |
| C=CC(=O)NCC1CNC(=O)c2ccccc21 (stereo not drawn) [2-F17, N-[(1-oxo-1,2,3,4-tetrahydroisoquinolin-4-yl)methyl]prop-2-enamide] | 90.0415 |
| Cc1ccc(C(=O)CCl)o1 [10-A09, 2-chloro-1-(5-methylfuran-2-yl)ethan-1-one] | 117.514 |
| CC(Cl)C(=O)N(C)Cc1ccccc1 (stereo not drawn) [6-I13, N-benzyl-2-chloro-N-methylpropanamide] | 78.87 |
| CC(C#N)Oc1ccc(C=C(C#N)C(=O)Nc2ccccc2Cl)cc1 (stereo not drawn) [9-E05, N-(2-chlorophenyl)-2-cyano-3-[4-(1-cyanoethoxy)phenyl]prop-2-enamide] | 89.259 |
| O=C(CCl)c1ccc(Oc2ccccc2)cc1 [10-G20, 2-chloro-1-(4-phenoxyphenyl)ethan-1-one] | 25.2484 |
| Cn1ncc(C(=O)CCl)n1 [10-J10, 2-chloro-1-(2-methyl-2H-1,2,3-triazol-4-yl)ethan-1-one] | 112.838 |
| CCc1nocc1CN(C)C(=O)CCl [5-B11, 2-chloro-N-[(3-ethyl-1,2-oxazol-4-yl)methyl]-N-methylacetamide] | 90.6168 |
| CC(C#N)CSc1ccccc1NC(=O)CCl (stereo not drawn) [6-K16, 2-chloro-N-{2-[(2-cyano-2-methylethyl)sulfanyl]phenyl}acetamide] | 86.757 |
| CC(Cl)C(=O)N1CCN(Cc2cc(=O)n3ccsc3n2)CC1 (stereo not drawn) [6-P17, 7-{[4-(2-chloropropanoyl)piperazin-1-yl]methyl}-5H-[1,3]thiazolo[3,2-a]pyrimidin-5-one] | 97.5258 |
| O=C(CCl)NC(c1ccccc1)C1CCCC1 (stereo not drawn) [6-O18, 2-chloro-N-[cyclopentyl(phenyl)methyl]acetamide] | 92.0656 |
| O=C(CCl)c1cc(Cl)sc1Cl [10-D16, 2-chloro-1-(2,5-dichlorothiophen-3-yl)ethan-1-one] | 21.5079 |
| C=CC(=O)NCc1nc2ccccc2n1C1CC1 [2-N03, N-[(1-cyclopropyl-1H-1,3-benzodiazol-2-yl)methyl]prop-2-enamide] | 105.172 |
| Cc1n[nH]c(C)c1C=C(C#N)C(=O)Nc1cc(Cl)cc(Cl)c1 [8-M08, 2-cyano-N-(3,5-dichlorophenyl)-3-(3,5-dimethyl-1H-pyrazol-4-yl)prop-2-enamide] | 68.3209 |
| Cc1cc(C(=O)CCl)c(C)n1C(C)c1ccccc1 (stereo not drawn) [10-P17, 2-chloro-1-[2,5-dimethyl-1-(1-phenylethyl)-1H-pyrrol-3-yl]ethan-1-one] | 96.4738 |
| C=CC(=O)N1CCC(C(=O)Nc2ccc3c(c2)CCN3C(N)=O)CC1 [3-E16, 5-[1-(prop-2-enoyl)piperidine-4-amido]-2,3-dihydro-1H-indole-1-carboxamide] | 90.5017 |
| O=C(CCl)c1ccc(C(F)(F)F)cc1 [10-B10, 2-chloro-1-[4-(trifluoromethyl)phenyl]ethan-1-one] | 79.174 |
| Cc1cccc(N2C(=O)C=CC2=O)c1C [10-H05, 1-(2,3-dimethylphenyl)-2,5-dihydro-1H-pyrrole-2,5-dione] | 27.1186 |
| CCC(NC(=O)CCl)c1ccc(C)cc1 (stereo not drawn) [4-K17, 2-chloro-N-[1-(4-methylphenyl)propyl]acetamide] | 97.3043 |
| CC(Cl)C(=O)Nc1cc(C(F)(F)F)ccc1Cl (stereo not drawn) [4-N15, 2-chloro-N-[2-chloro-5-(trifluoromethyl)phenyl]propanamide] | 99.8922 |
| COc1cc(C=C(C#N)C(=O)Nc2cccc(C)c2)c2c(c1)CC(C)O2 (stereo not drawn) [8-N22, 2-cyano-3-(5-methoxy-2-methyl-2,3-dihydro-1-benzofuran-7-yl)-N-(3-methylphenyl)prop-2-enamide] | 77.7022 |
| CC(Cl)C(=O)Nc1nc(-c2ccccc2)cs1 (stereo not drawn) [6-L10, 2-chloro-N-(4-phenyl-1,3-thiazol-2-yl)propanamide] | 85.6953 |
| NC(=O)CCc1ccc(C(=O)CCl)cc1 [10-I03, 3-[4-(2-chloroacetyl)phenyl]propanamide] | 70.7578 |
| CCCc1ccc(C(=O)CCl)cc1 [10-C04, 2-chloro-1-(4-propylphenyl)ethan-1-one] | 109.254 |
| CC(Cl)C(=O)NCCc1cn(C)nn1 (stereo not drawn) [7-A14, 2-chloro-N-[2-(1-methyl-1H-1,2,3-triazol-4-yl)ethyl]propanamide] | 82.7358 |
| Cc1cc(C(=O)CCl)c(C)n1-c1ccc(Cl)cc1 [10-H18, 2-chloro-1-[1-(4-chlorophenyl)-2,5-dimethyl-1H-pyrrol-3-yl]ethan-1-one] | 103.331 |
